Data reported in the supplement of paper PMC12669032.
A number with no mark means an inactive call.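 How the source made its calls: active = AUC reduced over 20% with Padj below 0.05 in at least 2 of 3 replicates; inactive = otherwise.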

How the values were obtained:
Assay in all cases: growth AUC relative to DMSO control (median of replicates) (fraction); higher = more growth (less inhibition), active = hit call of the paper
Conditions in all cases: 20 µM; 24 h
Coprococcus comes = system: Coprococcus comes
In short: (§1)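 Starting at OD600 0.05, gut bacterial monocultures in mGAM were grown anaerobically at 37 °C with 20 µM compound (1% DMSO) under pierced gas-permeable seals. OD600 was read every hour for 24 h, and the lowest OD of each curve was set to 0. Area under the growth curve was normalised to the plate median of solvent-only wells, or to row and column medians on the industrial chemical plate, and the median of three biological replicates grown on separate days is given.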

Escherichia coli ED1a = system: Escherichia coli ED1a
In short: as §1

Escherichia coli IAI1 = system: Escherichia coli IAI1
In short: as §1

Eubacterium rectale = system: Eubacterium rectale
In short: as §1

[1] = system: Fusobacterium nucleatum subsp. animalis
In short: as §1

Lactobacillus gasseri = system: Lactobacillus gasseri
In short: as §1

Lactobacillus paracasei = system: Lactobacillus paracasei
In short: as §1

Odoribacter splanchnicus = system: Odoribacter splanchnicus
In short: as §1

[2] = system: Parabacteroides distasonis
In short: as §1

Parabacteroides merdae = system: Parabacteroides merdae
In short: as §1

Roseburia intestinalis = system: Roseburia intestinalis
In short: as §1

Streptococcus salivarius = system: Streptococcus salivarius
In short: as §1

Row | SMILES | growth AUC (Coprococcus comes) | growth AUC (Escherichia coli ED1a) | growth AUC (Escherichia coli IAI1) | growth AUC (Eubacterium rectale) | growth AUC [1] | growth AUC (Lactobacillus gasseri) | growth AUC (Lactobacillus paracasei) | growth AUC (Odoribacter splanchnicus) | growth AUC [2] | growth AUC (Parabacteroides merdae) | growth AUC (Roseburia intestinalis) | growth AUC (Streptococcus salivarius)
1 | CCOP(=O)(SC(C)CC)N1CCSC1=O (configuration not stated) | 1 | 0.984 | 0.986 | 0.862 | 1.01 | 0.997 | 1.01 | 1.04 | 1.05 | 1.01 | 1.03 | 1.02
2 | Clc1cc(Cl)c(Cl)c(Cl)c1 | 0.984 | 0.961 | 0.982 | 1.05 | 0.957 | 0.918 | 0.949 | 1.08 | 0.953 | 0.941 | 0.91 | 0.968
3 | O=C(O)c1ccc(Cl)nc1 | 0.946 | 1.01 | 0.967 | 1.05 | 1.1 | 1.15 | 0.974 | 0.968 | 1.02 | 1.01 | 1.16 | 0.973
4 | CNC(=O)N(C)c1nnc(C(C)(C)C)s1 | 0.995 | 0.99 | 0.945 | 0.931 | 0.969 | 1.16 | 0.941 | 0.963 | 0.973 | 1 | 1.03 | 0.959
5 | COC(=O)C(C)(Cl)Cl | 0.987 | 0.977 | 1.02 | 0.934 | 1.03 | 1.18 | 1.03 | 0.956 | 1.05 | 1.04 | 1.12 | 0.979
6 | CC1CNC(=S)N1 (configuration not stated) | 1.03 | 1.01 | 1.06 | 1.06 | 1.05 | 0.989 | 1.06 | 1.02 | 0.983 | 1.02 | 1.02 | 1
7 | ClCC(Br)CBr (configuration not stated) | 1 | 0.985 | 0.996 | 0.994 | 0.995 | 0.916 | 0.995 | 1.02 | 1 | 0.996 | 1 | 0.973
8 | CCNc1nc(Cl)nc(NC(C)(C)C#N)n1 | 0.988 | 1.02 | 0.988 | 0.889 | 0.949 | 1.19 | 0.968 | 0.985 | 1 | 1.01 | 1.03 | 0.976
9 | CC(C)Oc1cc(-n2nc(C(C)(C)C)oc2=O)c(Cl)cc1Cl | 1.01 | 0.96 | 0.993 | 1.04 | 1 | 0.803 | 1.01 | 0.967 | 0.705 (active) | 0.96 | 0.931 | 0.971
10 | Cc1ccc(-c2c(Cl)nc(C#N)n2S(=O)(=O)N(C)C)cc1 | 1.03 | 0.944 | 1.02 | 0.992 | 1.09 | 1 | 1.03 | 0.989 | 0.551 (active) | 0.818 | 0.995 | 0.956
11 | C[C@@H](Oc1ccc(Cl)cc1Cl)C(=O)O | 0.967 | 1.02 | 1.02 | 1.17 | 1.07 | 0.906 | 0.949 | 0.98 | 0.964 | 1.01 | 0.927 | 0.919
12 | O=C(NC(=O)c1ccccc1Cl)Nc1ccc(OC(F)(F)F)cc1 | 0.949 | 0.97 | 0.952 | 1.04 | 0.728 | 0.856 | 0.892 | 1.04 | 0.965 | 0.971 | 0.918 | 0.951
13 | CC(C)(C)C(O)C(Oc1ccc(Cl)cc1)n1cncn1 (configuration not stated) | 0.998 | 1.01 | 1.02 | 0.97 | 1.07 | 1.02 | 1.04 | 1.03 | 1.02 | 0.998 | 1.03 | 1.03
14 | Oc1cccc2cccnc12 | 0.928 | 0.987 | 0.982 | 0.904 | 1.04 | 1.08 | 0.942 | 1.02 | 1 | 0.993 | 1 | 0.995
15 | CC(C)OC(=O)C(O)(c1ccc(Br)cc1)c1ccc(Br)cc1 | 0.905 | 1.01 | 1.01 | 0.912 | 1.01 | 0.918 | 0.981 | 1.05 | 0.854 | 0.868 | 1 | 0.962
16 | CNC(=O)Oc1cccc2c1OC(C)(C)C2O (configuration not stated) | 1.05 | 1.01 | 1.01 | 1.05 | 1.15 | 0.862 | 1.11 | 1.02 | 0.88 | 1.09 | 0.979 | 1.02
17 | O=C(O)COc1nc(Cl)c(Cl)cc1Cl | 0.867 | 0.971 | 1.01 | 1.15 | 1.1 | 0.818 | 1.01 | 0.992 | 0.781 | 1.01 | 1.01 | 1.01
18 | CCCN(CCC)c1c([N+](=O)[O-])cc(C(F)(F)F)cc1[N+](=O)[O-] | 1 | 1.02 | 1.01 | 1.01 | 1.03 | 1.03 | 1.09 | 1.01 | 1.09 | 1.01 | 1 | 1.04
19 | CCC1(C(=O)NC(C)c2ccc(Cl)cc2)C(C)C1(Cl)Cl (configuration not stated) | 0.97 | 0.964 | 1 | 1 | 0.886 | 0.871 | 0.955 | 0.851 | 0.641 (active) | 0.91 | 0.888 | 0.97
20 | N#Cc1nn(-c2c(Cl)cc(C(F)(F)F)cc2Cl)c(N)c1S(=O)C(F)(F)F (configuration not stated) | 1 | 1.01 | 0.981 | 0.951 | 0.974 | 0.811 | 0.98 | 0.93 | 0.714 (active) | 0.87 | 0.914 | 0.811
21 | O=C(O)CCCOc1ccc(Cl)cc1Cl | 1.05 | 0.984 | 0.981 | 1.18 | 0.933 | 1.01 | 1 | 1.11 | 0.919 | 0.979 | 0.966 | 0.969
22 | CCOC(=O)CC(SP(=S)(OC)OC)C(=O)OCC (configuration not stated) | 0.984 | 0.975 | 1.02 | 1.07 | 0.977 | 0.917 | 1.13 | 1.07 | 0.959 | 1.01 | 0.99 | 0.939
23 | O=C(O)COc1ccccc1 | 0.999 | 0.981 | 1 | 1 | 1.01 | 1.03 | 0.753 | 1.03 | 1 | 0.959 | 0.995 | 0.994
24 | COP(=S)(OC)Oc1ccc(S(=O)(=O)N(C)C)cc1 | 0.984 | 1 | 0.985 | 0.998 | 0.894 | 0.925 | 0.935 | 0.977 | 1.01 | 0.969 | 0.971 | 1.04
25 | CC(C)[C@H](C(=O)O[C@H](C#N)c1cccc(Oc2ccccc2)c1)c1ccc(Cl)cc1 | 0.973 | 0.962 | 0.959 | 0.934 | 0.954 | 0.901 | 1.01 | 1.09 | 0.923 | 1.01 | 0.913 | 0.948
26 | CCOP(=S)(OCC)SCSP(=S)(OCC)OCC | 0.997 | 0.983 | 1.01 | 0.954 | 1.04 | 0.988 | 1.07 | 1.01 | 1 | 0.997 | 1.09 | 0.958
